Hits are enriched below; roughly 3.4% of the tested compounds scored in any of these assays.
TEAD-YAP block = TEAD-YAP interaction inhibition, primary screen, TEAD-YAP interaction inhibitor project, luminescence, HEK-TIYL cells; TEAD-Gal4/YAP UAS-luciferase luminescence; inhibition, % at 9.12 µM; 640,000 tested, 1.4% active; AID 1259422, 2018; in the data active = inhibition above about 32%;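 note: 0% = median of test compound wells and 100% = reference inhibitor wells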
FBW7 act = FBW7 E3 ligase activators, primary screen, biochemical, AlphaScreen, human | F-box/WD repeat-containing protein 7 (Homo sapiens), Q969H0 | AlphaScreen FBW7–phospho-cyclin E peptide binding, activator screen | normalized activity (activation), % at 26.1 µM | 650,000 tested, 0.13% active; in the data active = normalized activity above about 1.9%;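 note: purified mutant Fbw7 with reduced substrate affinity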
MITF primary = MITF inhibitors, primary screen, biochemical, AlphaScreen, human; AlphaScreen MITF homodimerization, bead proximity signal; inhibition, % at 2.6 µM; 650,000 tested, 0.91% active; AID 1259374, 2018; in the data active = inhibition above about 50%;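 note: 0% = vehicle wells with protein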
GPR151 ag = activators of human GPR151, primary screen, cell-based, PathHunter beta-arrestin, luminescence; PathHunter beta-arrestin GPR151 cells; 650,000 tested, 1% active; activation, % at 11.2 µM; G-protein coupled receptor 151 (Homo sapiens), Q8TDV0; in the data active = activation above about 4.9%;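 note: 0% = median of compound wells and 100% = cells with positive control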
Target sequence (Q8TDV0 whole entry, looked up): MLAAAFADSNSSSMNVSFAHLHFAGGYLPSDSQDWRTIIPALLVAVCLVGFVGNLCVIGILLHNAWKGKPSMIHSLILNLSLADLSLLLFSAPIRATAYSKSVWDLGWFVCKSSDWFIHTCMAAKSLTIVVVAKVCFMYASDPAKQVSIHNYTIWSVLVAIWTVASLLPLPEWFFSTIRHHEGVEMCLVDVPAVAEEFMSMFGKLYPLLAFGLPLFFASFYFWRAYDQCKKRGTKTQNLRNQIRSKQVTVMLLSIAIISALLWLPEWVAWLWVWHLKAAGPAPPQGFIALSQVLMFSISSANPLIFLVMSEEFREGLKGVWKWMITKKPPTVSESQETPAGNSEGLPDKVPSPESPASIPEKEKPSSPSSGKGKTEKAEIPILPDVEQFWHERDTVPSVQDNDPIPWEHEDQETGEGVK
GPR151 conf act = GPR151 activators, triplicate retest, confirmation, cell-based, PathHunter beta-arrestin, luminescence. shares compounds with GPR151 ag. GPR151 PathHunter beta-arrestin cells, 90 min; % of EA-reagent control over plate median. activation, % at 11.2 µM. 6,700 tested, under 10 active. AID 1508609, 2020;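 active = mean percent activation across replicates above the confirmation screen cutoff of 4.91%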
GPR119 ag = GPR119 activators in beta-arrestin cells, counter-screen for GPR151 activator project, cell-based, PathHunter beta-arrestin, luminescence, triplicate. shares compounds with GPR151 ag. 90 min; 0 = compound-well median, 100 = enzyme-acceptor control. activation, % at 11.2 µM. 6,700 tested, 0.3% active. AID 1508611, 2020;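 active = mean percent activation in the counterscreen above 29.09%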;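 note: counterscreen on off-target GPR119 to flag nonselective hits from the GPR151 activator screen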
Numbers without * were called inactive; / = not tested or not shown.

SMILES	TEAD-YAP block	FBW7 act	MITF primary	GPR151 ag	GPR151 conf act	GPR119 ag
CCCC(=O)N1CCN(S(=O)(=O)c2cc(Cl)ccc2Cl)CC1	2	0	-1	-1	/	/
N#Cc1ccc(NC(=O)c2cc3cc(Br)cc(Br)c3oc2=N)cc1	-3	0	1	-1	/	/
Cc1ccc(-c2nnc3sc(-c4cccnc4)nn23)cc1	9	1	3	0	/	/
CC1(C)CC(=O)C/C(=N/NC(=O)c2cccc(Cl)c2)C1	-6	0	-7	-1	/	/
O=C(NCc1ccccc1F)c1cc2cc(Br)ccc2oc1=O	-1	0	0	5.9*	0	7
O=C(CSc1nccc(=O)[nH]1)Nc1nccs1	-1	0	7	6.5*	0	11
Cc1ccc(C)c(N2CCN(C(c3nnnn3CC3CCCO3)C(C)C)CC2)c1 (centres undefined)	-6	0	2	-1	/	/
COc1ccc(/C(C)=N/Nc2ccc(Cl)cc2)c(O)c1	-13	0	-1	-1	/	/
CCOC(=O)/C=C1/C=C2C(=CC=C(C)C23CC(C)(C)N/C3=C\C(=O)OCC)CC(C)(C)N1 (centres undefined)	11	0	-2	1	/	/
CCc1nn(CC(=O)OC(C)C)c(=O)c2cc3oc(C)cc3n12	-19	0	7	5.4*	-1	-6
COc1cccc(/C=N/NC(=O)c2ccc(O)cc2)c1O	21	0	-27	-1	/	/
Cc1ccc(S(=O)(=O)CCC(=O)N2CCN(c3ccccn3)CC2)cc1	-3	0	4	5.1*	0	-3
Cc1ccc(CNC(=O)C(C)SCc2ccccc2)cc1 (centres undefined)	-2	0	-7	8.1*	0	12
Cc1ccc(NC(=O)c2cc(F)c(F)cc2Cl)cc1S(=O)(=O)N1CCOCC1	-6	0	5	5.2*	0	7
Oc1ccccc1CNc1cc2c(cc1Br)OCCO2	-2	0	10	19*	0	-2
COC(=O)c1c(NC(=O)CSc2nnc3cc(C)c4ccccc4n23)sc2c1CCC(C)C2 (centres undefined)	-5	0	0	0	/	/
CC1(C)Cc2c(C#N)c(N3CCCC3)nc(-c3ccco3)c2CO1	0	0	-4	12*	1	4
O=C1NCCN/C1=C/C(=O)c1cccs1	-11	0	-6	0	/	/
Cc1nn(-c2cccc(Cl)c2)c(Cl)c1C=O	11	0	8	-2	/	/
NNC(=O)c1n[nH]c2c1CCCC2	8	0	5	0	/	/
Cc1nc2c(C(=O)N3CCCC3)cnn2c(C)c1Cc1cccc(Cl)c1	-14	0	15	5.5*	1	14
COc1cccc(CC2(C3CCN(Cc4ccccc4F)CC3)NC(=O)N(C)C2=O)c1 (centres undefined)	8	0	1	5.0*	1	4
CC(C)Oc1ccc(/C=C2/SC(N3CCOCC3)=NC2=O)cc1	-17	0	17	7.0*	1	11
COc1ccc(C2C(C#N)=C(N)N(c3ccc(Cl)cc3)C3=C2C(=O)CCC3)cc1 (centres undefined)	-2	0	8	1	/	/
O=C(CSC(=S)N1CCCCC1)c1ccc([N+](=O)[O-])cc1	-32	0	20	6.1*	0	-5
O=C(CCC1CCCCC1)NNC(=O)c1cnccn1	-3	0	7	6.5*	0	-1
Cc1ccc(CNC(=O)CN(c2ccc(Br)c(C)c2)S(C)(=O)=O)cc1	8	0	15	0	/	/

Assay outcomes: PubChem, The Scripps Research Institute Molecular Screening Center
